BoNT-A LC inh2: blocks Botulinum neurotoxin A light chain protease. AID 588499. multiplex microsphere protease substrate cleavage, flow cytometry. actives 0.17% (n = 360,000). inhibition, % at 10 µM
Anthrax LF prot: blocks Bacillus anthracis lethal factor protease; AID 588501; inhibition, % at 10 µM; multiplex microsphere protease cleavage assay, LF; P15917; actives 0.12% (n = 360,000)
Target sequence (P15917 whole entry, looked up): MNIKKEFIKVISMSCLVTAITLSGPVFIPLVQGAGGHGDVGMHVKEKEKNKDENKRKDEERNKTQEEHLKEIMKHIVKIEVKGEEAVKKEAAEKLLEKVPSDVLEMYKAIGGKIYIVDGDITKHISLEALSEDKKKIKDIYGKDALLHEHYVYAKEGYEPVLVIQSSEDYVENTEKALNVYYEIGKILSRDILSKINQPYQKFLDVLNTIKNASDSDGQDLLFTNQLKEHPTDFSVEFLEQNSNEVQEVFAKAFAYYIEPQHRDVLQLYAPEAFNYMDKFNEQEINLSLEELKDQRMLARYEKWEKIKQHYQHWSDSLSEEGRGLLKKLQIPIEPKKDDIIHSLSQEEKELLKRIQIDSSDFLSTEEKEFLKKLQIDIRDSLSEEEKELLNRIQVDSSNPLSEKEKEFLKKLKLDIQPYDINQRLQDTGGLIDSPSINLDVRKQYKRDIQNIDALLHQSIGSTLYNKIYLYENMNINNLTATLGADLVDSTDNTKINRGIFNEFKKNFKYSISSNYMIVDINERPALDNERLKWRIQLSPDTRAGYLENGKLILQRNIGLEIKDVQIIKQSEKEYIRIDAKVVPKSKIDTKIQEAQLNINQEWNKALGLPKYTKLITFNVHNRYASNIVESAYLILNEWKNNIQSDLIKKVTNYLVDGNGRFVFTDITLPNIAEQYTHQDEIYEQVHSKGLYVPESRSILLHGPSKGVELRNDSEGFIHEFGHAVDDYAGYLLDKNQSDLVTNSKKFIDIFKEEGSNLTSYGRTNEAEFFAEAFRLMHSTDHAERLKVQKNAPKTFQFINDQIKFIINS
MazF activator: increases E. coli MazEF RNase cleavage of RNA; activation, % at 20 µM; actives 0.32% (n = 350,000); P0AE70; FAM/BHQ RNA-DNA oligo cleavage fluorescence, 5 h; in the data active = activation above about 50%
PriA SSB inh: blocks PriA binding to SSB C-terminal tail. AlphaScreen SSBct-PriA binding, biotinylated peptide. inhibition, % at 33 µM. actives 0.6% (n = 430,000); in the data active = inhibition mostly above about 37%, no sharp cut-off; inactive = mostly below about 20%
Autofluor counter: compound fluorescence in toxin protease inhibitor counterscreen; compound autofluorescence counterscreen, microsphere flow cytometry; hits give high values; fluorescence intensity (test concentration not listed); actives 3.1% (n = 360,000); AID 624483; in the data active = fluorescence intensity above about 16000; inconclusive = no clear call, values can overlap the other calls
BoNT-F LC inh: BoNT F light chain protease inhibition; Multiplex microsphere protease cleavage assay, flow cytometry; inhibition, % at 10 µM; actives 0.22% (n = 360,000); AID 588497; in the data active = inhibition above about 35%, passing the limit was not always enough; inconclusive = no clear call, values can overlap the other calls
Of the large screens only hits and unclear results are named; the others gave an inactive call; ! = a repeat was not active. A selection: hits, their analogues and other compounds. The true share with any hit is near 3.3%. Rule as the data show it, unless noted: active = inhibition above about 30%; inconclusive = no clear call, values can overlap the other calls; inactive = below that.

Cc1cc(C)n(Cc2ccc(NC(=O)c3nn(C)cc3[N+](=O)[O-])cc2)n1	Autofluor counter 22583
CCn1c2ccccc2c2cc(NC(=O)CSc3nnc(-c4cccc(OC)c4)n3N)ccc21	none
O=C(c1ccco1)N1CCN(CC2CC3C=CC2C3)CC1 (centres undefined)	Autofluor counter 20016
COc1cccc(C(=O)Nc2ccc3c(c2)C(=O)N(CCC(=O)O)C3=O)c1	BoNT-A LC inh2 inconclusive, Autofluor counter 20871
CC(=NCCN1CCCCC1)c1c(O)[nH]c(=O)[nH]c1=O	Autofluor counter 16267
CCCn1c(SCC(=O)NCCc2ccc(OC)c(OC)c2)nc2c1c(=O)n(C)c(=O)n2C	Autofluor counter 18189
CC1(C(=O)NC23CC4CC(CC(C4)C2)C3)CC1(Cl)Cl (centres undefined)	none
Cc1cc(C(=O)CSc2nnc(N)s2)c(C)n1CCc1ccc(Cl)cc1	BoNT-A LC inh2 inconclusive, Autofluor counter 22078
N/C(=N/OCC(=O)Nc1cccc2ccccc12)c1nonc1N	Autofluor counter 17291 (no result: PriA SSB inh)
O=C(O)CN(c1ccccc1F)S(=O)(=O)c1ccccc1	BoNT-A LC inh2 inconclusive, Autofluor counter 21296
CC(C)(C)c1nc2ccccc2c2nnc(SCC(=O)NCc3ccco3)n12	Autofluor counter 16855
O=C1C(=C(I)I)c2ccccc2-c2ccccc21	PriA SSB inh 81.1
CC(=O)NC12CC3CC(C)(C1)CC(NC(C)=O)(C3)C2	BoNT-A LC inh2 inconclusive, Autofluor counter 23165
COC(=O)c1ccc(CSc2ncn[nH]2)o1	BoNT-A LC inh2 inconclusive, Autofluor counter 20355
COc1cccc(-n2c(C)c3c(OC)cccc(=O)c3c2C)c1	none
Cn1c(-c2ccc3c(c2)OCO3)cnc1NC(=O)CCC(=O)NCCc1ccccc1	Autofluor counter 22472
CC1CC(=O)N(CCc2ccccc2)C(=O)C1	none
Oc1cccc(C=NNc2ccc(Cl)nn2)c1O	none (no result: BoNT-A LC inh2, Anthrax LF prot, MazF activator, Autofluor counter, BoNT-F LC inh)
COc1cccc(-c2cc(C(=O)Nc3cc(C)n(Cc4ccc(Cl)cc4)n3)no2)c1	MazF activator 51
CCOC(=O)C1C(c2ccc(C)o2)NC(=O)NC1(O)C(F)(F)F (centres undefined)	PriA SSB inh 43!
c1csc(-c2nnc(Cc3cccc4ccccc34)o2)c1	BoNT-A LC inh2 inconclusive, Autofluor counter 23714
Cc1cccc(N=Cc2cc3c(cc2[N+](=O)[O-])OCO3)c1	PriA SSB inh 45.0
CCC(C)NC(=O)c1ccccc1NC(=O)c1ccc(CSc2ccc(C)cc2)cc1 (centres undefined)	Autofluor counter 17124
NS(=O)(=O)c1ccc(CCNC(=O)C2CCCN(c3ccc(-c4ccc(F)cc4)nn3)C2)cc1 (centres undefined)	none (no result: BoNT-A LC inh2, Anthrax LF prot, MazF activator, Autofluor counter, BoNT-F LC inh)
S=C(Nc1ccccn1)c1ccccn1	PriA SSB inh 81
CCOc1nc(NCCc2ccc(OC)c(OC)c2)nc(NC(C)(C)CO)n1	Autofluor counter 16988
COc1ccccc1NC(=O)CSc1ncc(S(=O)(=O)c2ccc(Cl)s2)c(N)n1	none (no result: BoNT-A LC inh2, Anthrax LF prot, MazF activator, Autofluor counter, BoNT-F LC inh)
CC(O)/C=C/c1ccc2ccccc2n1 (centres undefined)	Autofluor counter 17160
O=C(c1cnn2c(C(F)(F)F)cc(-c3ccc(Br)cc3)nc12)N1CCOCC1	none
Cc1cccc(-c2noc(CCC(=O)N3CCN(c4cc(C)ccc4C)CC3)n2)c1	none
O=C(c1ccc(Cl)cc1)N1CCCCC(Sc2nnnn2-c2ccccc2)C1=O (centres undefined)	none (no result: BoNT-A LC inh2, Anthrax LF prot, MazF activator, Autofluor counter, BoNT-F LC inh)
O=C(CN1CCN(S(=O)(=O)c2cc(Cl)ccc2Cl)CC1)Nc1ccc2c(c1)OCCO2	none
CCc1ccccc1NC(=S)N1N=CCC1c1ccccc1 (centres undefined)	none
CC(C)=CC(=O)NCc1c(Cl)cccc1-n1cccc1	Autofluor counter 24294
CC(NC(=O)c1ccc(=O)n(Cc2ccc(F)cc2)n1)c1ccccc1 (centres undefined)	none (no result: BoNT-A LC inh2, Anthrax LF prot, MazF activator, Autofluor counter, BoNT-F LC inh)
Cc1sc2nc(CN3CCN(S(=O)(=O)c4cccc5nonc45)CC3)[nH]c(=O)c2c1C	none
CC(C)c1ccccc1NC(=O)c1nnn(-c2ccccc2)c1-c1ccccn1	none (no result: BoNT-A LC inh2, Anthrax LF prot, MazF activator, Autofluor counter, BoNT-F LC inh)
COC(=O)COc1cccc(NC(=O)COc2ccccc2)c1	none
Cc1csc(CN2CCN(C(=O)c3ccccc3C(F)(F)F)CC2)n1	none (no result: BoNT-A LC inh2, Anthrax LF prot, MazF activator, Autofluor counter, BoNT-F LC inh)
CCC(=NCCN1CCOCC1)c1c(O)n(C2CCCCC2)c(=O)[nH]c1=O	none
CCOc1ccc(-c2cn3c(CC(=O)NCCN4CCOCC4)csc3n2)cc1	none (no result: BoNT-A LC inh2, Anthrax LF prot, MazF activator, Autofluor counter, BoNT-F LC inh)
CCn1c(COc2ccc(C)cc2)nnc1SCc1nc2ccccc2[nH]1	Autofluor counter 19776
Cc1cc(NC(=O)Cc2cccs2)n(-c2nc(-c3ccc(Cl)cc3)cs2)n1	none (no result: BoNT-A LC inh2, Anthrax LF prot, MazF activator, Autofluor counter, BoNT-F LC inh)
NC(=O)CSc1nc(-c2ccc(O)c(O)c2)cs1	none (no result: BoNT-A LC inh2, Anthrax LF prot, MazF activator, Autofluor counter, BoNT-F LC inh)
CC1=CC(C)(C)N2C(=O)C(=Nc3ccc(O)cc3)c3cccc1c32	PriA SSB inh 40
Oc1[nH]c2ccc(Br)cc2c1N=Nc1ccc(F)cc1	MazF activator 564, BoNT-F LC inh inconclusive
